Consider 14 compounds from PubChem BioAssay (NCATS).

Records with an inconclusive call do not appear. Calls of active or inactive are those of the source. The call rests on the fitted dose curve.
On the % scale 0 is the no-effect control and ±100 the full control effect.

This experiment can be described thus: Primary qHTS for Vero E6 cytotoxicity: counterscreen for inhibitors of SARS-S pseudo-typed particle cell entry (AID 1479150). The note with it: cell viability; series mostly up to 57.1 µM; activity change, negative = cytotoxicity: at the top concentration. On the technique in general: qHTS replaces the single test concentration by a dilution series.
Regarding `C[C@]12C=CC(=O)C=C1CC[C@@H]1[C@@H]2[C@@H](O)C[C@@]2(C)[C@H]1CC[C@]2(O)C(=O)COP(=O)(O)O`, the activity change, negative = cytotoxicity is -2.88% [at 11.4 µM] (inactive).

For the compound `COc1ccc(CNCC(O)COc2ccc3[nH]c(=O)ccc3c2)cc1OC` (centres undefined), the outcome was inactive. Regarding `Cc1ncc(COP(=O)(O)O)c(CN)c1O`, the compound was called inactive.

Turning to `Cn1nnnc1SCC1=C(C(=O)O)N2C(=O)[C@@H](NC(=O)[C@H](OC=O)c3ccccc3)[C@H]2SC1`, the compound was called inactive. Regarding `CCC(=O)OC1(C(=O)CCl)C(C)CC2C3CC(F)C4=CC(=O)C=CC4(C)C3(F)C(O)CC21C` (centres undefined), the call was inactive. On to `CC(OC(=O)NCC1(CC(=O)O)CCCCC1)OC(=O)C(C)C` (centres undefined), for which the “activity change, negative = cytotoxicity” value was 2.24% (inactive).

As to `Cc1c(Cl)c(C)[n+]([O-])c(Cl)c1-c1noc(-c2cc(O)c(O)c([N+](=O)[O-])c2)n1`, the compound was classed as inactive. Consider `CCCCCCCCCCCCCCCC(=O)OCC(O)C1OC(=O)C(O)=C1O` (centres undefined), for which the “activity change, negative = cytotoxicity” value is 0.202% (inactive).

As for `CC(C)(C)NCC(O)c1ccc(O)c(CO)n1` (centres undefined), the “activity change, negative = cytotoxicity” value was -12.7% (inactive). For `CC(C)N(CCCCOCC(=O)NS(C)(=O)=O)c1cnc(-c2ccccc2)c(-c2ccccc2)n1`, the compound was called inactive. Consider `CC[N+](CC)(CC)CCC(O)(c1ccccc1)C1CCCCC1` (centres undefined), for which the compound was called inactive.

In the case of `O=P(O)(O)OC1C(OP(=O)(O)O)C(OP(=O)(O)O)C(OP(=O)(O)O)C(OP(=O)(O)O)C1OP(=O)(O)O` (centres undefined), the call was inactive. As to `CC[C@@H]1CCN[C@H](C(=O)N[C@@H]([C@H]2O[C@H](SC)[C@H](O)[C@@H](O)[C@H]2O)[C@H](C)Cl)C1`, the “activity change, negative = cytotoxicity” value was -1.71% (inactive).

`N=c1ccn2c(n1)O[C@@H]1[C@@H](O)[C@H](CO)O[C@@H]12`: the compound was called inactive.
